Assay outcomes as filed in PubChem BioAssay.
USP17 block – inhibitors of human USP17 deubiquitinase; purified USP17, Ub-rhodamine cleavage fluorescence, 3 h; inhibition, % at 50 µM; actives 6.5% (n = 47,000); Ubiquitin carboxyl-terminal hydrolase 17-like protein 5 (Homo sapiens), A8MUK1
USP8 inh – inhibitors of human USP8 deubiquitinase | inhibition, % at 20 µM | purified USP8, Ub-rhodamine cleavage fluorescence, 30 min | Ubiquitin carboxyl-terminal hydrolase 8 (Homo sapiens), P40818 | actives 4.2% (n = 47,000)
USP30 inh – inhibitors of human USP30 deubiquitinase | actives 5.3% (n = 47,000) | Ubiquitin carboxyl-terminal hydrolase 30 (Homo sapiens), Q70CQ3 | purified USP30, Ub-rhodamine cleavage fluorescence | AID 1645860, 2021 | inhibition, % at 25 µM
Target sequence (Q70CQ3 whole entry, looked up): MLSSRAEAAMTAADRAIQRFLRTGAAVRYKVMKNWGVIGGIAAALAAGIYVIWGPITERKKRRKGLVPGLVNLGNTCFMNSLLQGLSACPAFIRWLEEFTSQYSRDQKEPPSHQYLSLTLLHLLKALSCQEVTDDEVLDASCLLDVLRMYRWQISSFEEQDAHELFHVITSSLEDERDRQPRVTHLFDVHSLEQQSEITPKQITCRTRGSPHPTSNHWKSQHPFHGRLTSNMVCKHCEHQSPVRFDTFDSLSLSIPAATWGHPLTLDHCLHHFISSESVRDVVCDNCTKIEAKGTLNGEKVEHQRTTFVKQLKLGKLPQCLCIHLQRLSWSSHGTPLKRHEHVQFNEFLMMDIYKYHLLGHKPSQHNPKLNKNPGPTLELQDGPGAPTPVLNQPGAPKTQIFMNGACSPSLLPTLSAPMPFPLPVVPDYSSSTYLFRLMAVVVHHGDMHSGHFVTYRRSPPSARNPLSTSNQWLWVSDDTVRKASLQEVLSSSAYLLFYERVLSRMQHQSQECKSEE
* = called active by the depositor; i = inactive; · = not tested or not shown. Rows were chosen to be rich in hits. Some 12% of all compounds tested hit in one or more screens of this group. Rule as the data show it: active = inhibition above about 30%; inactive = the rest.

SMILES	USP17 block	USP8 inh	USP30 inh
CCC(C)NC(=O)Cn1c(=O)n(Cc2ccc(C(=O)NCCc3ccc(OC)c(OC)c3)cc2)c(=O)c2ccccc21 (stereo unspecified)	8	8	28
O=C(Nc1ccc2c(c1)OCO2)c1cnc(N2CCOCC2)nc1	40*	81*	0
COc1ccc(C(C)=O)cc1CN1C(=O)NC2(CCCc3ccccc32)C1=O (stereo unspecified)	7	12	15
O=C(Nc1cccc(Cl)c1F)c1cnc(-c2ccccc2)nc1-c1ccncc1	-126	2	i
CCn1c(CN(C)c2ccccc2)nc2cc(S(=O)(=O)N3CCOCC3)ccc21	-4	-7	-46
CCOc1ccccc1NC(=O)Cn1c(=O)n(CCC(=O)NC2CCCC2)c(=O)c2cc(OC)c(OC)cc21	4	0	20
CCOC(=O)N1CCN(C(=O)C2CCCN2S(=O)(=O)c2ccc(Cl)cc2)CC1 (stereo unspecified)	-3	-14	-5
O=C1C2C(C(=O)N1c1ccccc1F)C1(c3ccccc3)C(=O)C2(c2ccccc2)C(c2ccccc2)=C1c1ccccc1 (stereo unspecified)	-5	10	1
COc1cc(NC(=O)CSc2nc3ncccc3o2)ccc1Cl	47*	85*	-82
O=C(COC(=O)c1sc2ccccc2c1Cl)Nc1ccc(F)cc1	2	8	25
C[C@]12C[C@@H](Cc3ccccc3)N(C(=O)c3ccccc3Cn3cncn3)[C@H]1CCCC(=O)N2	13	15	7
COc1ccc(-n2nnc(C(=O)NC3CC3)n2)cc1	0	2	6
CC(C)(C)OC(=O)NCc1ccc(C(=O)Nc2ccc(Cl)cn2)cc1	23	13	34*
Cc1ccc(-c2nc(NC(=O)COc3cc(C)cc(C)c3)no2)cc1	1	3	0
CN1CCCC12CCCN(C(=O)CNC(=O)OCc1ccccc1)C2 (stereo unspecified)	-20	2	1
C[C@@H]1CC[C@H]2C(C)(C)[C@H](O)[C@@H](O)C[C@]2(C)[C@@]12Cc1c(O)cc3c(c1O2)CNC3=O	-5	6	3
O=c1c2cnc(N3CCCC3)nc2ccn1-c1ccc([N+](=O)[O-])cc1	8	-86	10
Cc1nc(C2(NC(=O)NCc3ccc(Cl)cc3)CCCC2)no1	0	-2	14
Cc1nc2nc(-n3c(C)ccc3C)nn2c(C)c1C/C=C/c1ccccc1	-12	-22	-91
O=C(NC1CCCCC1)C(c1ccc(F)cc1)N(C(=O)C1COc2ccccc2O1)c1ccc2c(c1)OCO2 (stereo unspecified)	-8	41*	-31
COc1ccnc2c1c(=O)n(CC(=O)N1CCCC1)c(=O)n2C	-9	3	-36
COc1cccc(CNc2cc(C(C)C)nc3nc(-c4cccnc4)nn23)c1	35*	6	20
COCCCn1cnc2c([nH]c3ccc(Br)cc32)c1=O	65*	-4	·
CC(C)c1cnn2c(NCc3ccccc3)cc(NCCCCCCN)nc12	-8	3	37*
COc1ccccc1CNC(=O)c1[nH]c(C)c(S(=O)(=O)N2CCCC2)c1C	0	0	-3
SMILES	USP17 block	USP8 inh	USP30 inh
Cc1ccc(CNC(=O)CCc2c(C)nn(-c3cc(N4CCOCC4)ncn3)c2C)cc1	-1	-1	-8
COCCn1cc(CN2CCC(O)(c3ccccc3F)CC2)c2ccccc21	9	32*	35*
COc1ccc(S(=O)(=O)N2CCN(C(=O)c3ccc(-n4cnnn4)cc3)CC2)cc1	-1	5	1
Cc1cccc(C(=O)Nc2ccc(-c3ccc(N4CCOCC4)nn3)cc2)c1	16	0	-18
CCOC(=O)c1ccc(NC(=O)CC2=NS(=O)(=O)c3ccccc3N2)cc1	0	11	3
COc1ccc(-c2ccc(SCC(=O)Nc3ccc(F)cc3)nn2)cc1OC	17	83*	21
CC1CCN(c2ccc3nnc(CCC(=O)NCCN4CCCC4)n3n2)CC1	-17	-9	-23
Cc1nc(NCc2ccccc2)ncc1C(=O)NCc1ccc2c(c1)OCO2	3	1	-238
c1ccc(-c2nn3c(-c4ccco4)nnc3c3ccccc23)cc1	1	8	-2
Cc1cncc(C2CCCN2C(=O)c2cc(C)nc3onc(C)c23)n1 (stereo unspecified)	6	-2	8
O=C(/C=C\c1ccccc1)Nc1c2c(nn1-c1ccc(Cl)cc1)CS(=O)(=O)C2	24	11	21
O=S(=O)(NCc1csc2ccc(Cl)cc12)c1ccc(Cl)cc1	17	-8	0
CCc1ccccc1NC(=O)COc1ccc(Nc2ccccc2)cc1	46*	35*	39*
O=C(Cn1cncc(-c2nc(-c3ccccc3)cs2)c1=O)NC1CCCC1	67*	21	49*
CCC(C)Sc1nc2c(c(=O)[nH]c(=O)n2C)n1Cc1ccccc1 (stereo unspecified)	2	1	17
O=C(Cc1ccc2c(c1)OCCO2)NCc1nnc2c(C(F)(F)F)cc(Cl)cn12	4	9	12
N#Cc1cccc(C(=O)Nc2ccc([C@H]3OCC(=O)N[C@@H]3CO)cc2)c1	39*	16	37*
Cc1ccc2c(c1C)NC(=O)[C@]21[C@@H]2C(=O)N(c3cccc(Cl)c3)C(=O)[C@@H]2[C@@H]2CCCN21	-177	-330	i
O=C(O)c1cccc(NC(=O)C(Sc2cccc(NC(=O)c3cccc(Cl)c3)c2)c2ccccc2)c1 (stereo unspecified)	42*	3	-4
CC1CCN(c2ccc3nnc(CCC(=O)NCc4ccco4)n3n2)CC1	0	8	12
CC(=O)N1CCC(c2cncc(-c3cccc(C(=O)O)c3)n2)CC1	5	18	22
O=C(N[C@@H]1C[C@@H](Oc2cccc(F)c2)[C@H](O)[C@H]1N1CCOCC1)c1cnco1	6	6	2
COc1ccc(C)cc1NC(=O)Cc1csc(NC(=O)c2ccc(=O)[nH]c2)n1	71*	82*	-75
COc1ccc(-c2cc(C(F)F)n3ncc(C(=O)Nc4ccc5c(c4)OCCO5)c3n2)cc1	11	4	56*
COc1cccc(-c2nc(-c3ccc(-n4cccn4)nc3)no2)c1	28	14	7
SMILES	USP17 block	USP8 inh	USP30 inh
CCOC(=O)c1cnn(-c2ccc(C(=O)NCc3ccccc3)cc2)c1N	6	5	22
O=C(/C=C/c1ccco1)Nc1nc2n(n1)C(c1ccccc1)CC(=O)N2 (stereo unspecified)	-7	-8	-195
Cc1ncccc1C(=O)N1CCCCC1c1ccn2ccnc2n1 (stereo unspecified)	-13	-6	-39
O=C(Cc1ccc(-n2c(=O)c3ccccc3n(Cc3cccc([N+](=O)[O-])c3)c2=O)cc1)NC1CCCC1	23	26	21
COc1ccc(CCNCc2cc3c(C(C)(C)C)nn(-c4ccccc4)c3[nH]c2=O)cc1OC	9	46*	20
O=C(O)C1CCN(c2ncnc3c2oc2ccccc23)CC1	13	4	·
COc1ccc(Cl)cc1NC(=O)Cn1nc2c3c(C)c(C)sc3ncn2c1=O	18	13	-4
O=C(c1ccco1)N1CCN=C1SCc1ccc([N+](=O)[O-])cc1	43*	-51	53*
O=C(Nc1ccccc1)c1ccc2c(c1)CC(c1ccccc1)OC2=O (stereo unspecified)	74*	32*	17
COc1ccc(OC(=O)CN(c2cccc(C(F)(F)F)c2)S(=O)(=O)c2ccccc2)cc1	5	-5	9
Cc1ccc(C(=O)NCc2ccc(C(=O)Nc3ccc(C)c(C)c3)o2)cc1	54*	-15	42*
COc1ccccc1CNS(=O)(=O)c1cc(-c2csc(C)n2)ccc1C	13	10	-7
